Most compounds without a hit are left out; they make up all but 1.4% or so of the library.
LANA-H2B inh – blocks KSHV LANA binding to histone H2A/H2B | inhibition, % (no concentration beside the values) | AID 2629 | 320,000 tested, 0.6% active | cell-free LANA-H2A/H2B peptide, fluorescence polarization; in the data active = inhibition mostly above about 10%, no sharp cut-off; inactive = mostly below about 6.7%
ZTA DNA inh – counter-screen for EBNA-1 inhibitors: inhibitors of Epstein-Barr virus ZTA. ZTA-DNA binding, fluorescence polarization. inhibition, % at 11 µM. 320,000 tested, 0.15% active; in the data active = inhibition above about 33%
EBNA-1 inhibitor – blocks EBNA-1 binding to DNA | EBNA-1 DNA binding, fluorescence polarization | inhibition, % at 14.8 µM | 300,000 tested, 0.34% active | AID 1950; in the data active = inhibition above about 28%
LYPLA1 inh – LYPLA1 (human) inhibition in PME1 counter-screen; inhibition, % at 5.9 µM; O75608; AID 2174; recombinant LYPLA1, FP-Rh probe fluorescence polarization; 320,000 tested, 0.16% active;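 active = inhibition above the mean of all tested compounds plus 3 SD, set per campaign, cut at about 14% in these data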;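 also: inhibitors block serine hydrolase probe labeling of LYPLA1 so polarization falls; 0% = enzyme with DMSO and 100% = wells lacking LYPLA1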
Target sequence (O75608 whole entry, looked up): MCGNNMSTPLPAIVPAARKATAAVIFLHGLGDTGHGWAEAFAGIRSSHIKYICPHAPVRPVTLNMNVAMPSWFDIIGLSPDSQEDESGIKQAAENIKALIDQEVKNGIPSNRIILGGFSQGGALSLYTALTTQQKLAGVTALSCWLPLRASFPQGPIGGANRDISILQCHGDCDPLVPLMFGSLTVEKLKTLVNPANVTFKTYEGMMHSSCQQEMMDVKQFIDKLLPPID
LYPLA2 counter – counter-screen for PME1 inhibitors: inhibitors of human LYPLA2; O95372; recombinant LYPLA2, FP-Rh probe fluorescence polarization; inhibition, % at 5.9 µM; 320,000 tested, 0.38% active;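 active = inhibition above the screen-wide mean plus 3 SD, limit set per campaign, cut at about 26% in these data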;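 also: 0% = LYPLA2 with DMSO and 100% = wells lacking LYPLA2 enzyme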
Target sequence (O95372 whole entry, looked up): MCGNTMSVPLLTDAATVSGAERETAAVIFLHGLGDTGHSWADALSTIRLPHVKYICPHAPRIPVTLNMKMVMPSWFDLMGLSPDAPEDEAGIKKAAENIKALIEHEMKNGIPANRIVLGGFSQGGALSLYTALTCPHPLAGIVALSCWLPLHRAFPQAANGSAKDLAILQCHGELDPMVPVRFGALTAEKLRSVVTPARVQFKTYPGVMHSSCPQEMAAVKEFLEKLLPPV
EBNA-1 inh conf – EBNA-1 (EBV) inhibition, confirmation | shares compounds with EBNA-1 inhibitor | Recombinant EBNA-1 DBD, Cy5-DNA fluorescence polarization | inhibition, % at 14.8 µM | 830 tested, 35% active | AID 2292;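 active = mean inhibition across replicates above a set limit taken from the earlier primary screen, cut at about 28% in these data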;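 also: plate controls were EBNA-1 protein with DMSO for no effect and wells lacking EBNA-1 for full effect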
ZTA counter trip – counter-screen for EBNA-1 inhibitors: Epstein-Barr virus ZTA inhibitors, triplicate; shares compounds with EBNA-1 inhibitor; Zta-ZRE DNA binding, Cy5 fluorescence polarization; inhibition, % at 11.1 µM; 830 tested, under 10 active; AID 2328;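 active = mean inhibition over triplicates above a set limit taken from the primary EBNA-1 screen, cut at about 37% in these data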;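 also: purified full length Zta protein with Cy5 labeled ZRE DNA probe; 0% = Zta with DMSO and 100% = wells lacking Zta protein; inhibitors lower polarization by freeing the labeled DNA probe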
* hit, by the source's call; i = inactive; nt = no result shown; + = active, no number.

SMILES	LANA-H2B inh	ZTA DNA inh	EBNA-1 inhibitor	LYPLA1 inh	LYPLA2 counter	others
COc1ccc(/C=C/C(=O)Oc2cccc(/C=N/NC(=O)COc3c(C)cccc3C)c2)cc1	2	4	39*	2	-1	EBNA-1 inh conf=74*;ZTA counter trip=7
CC1CN(CCOc2ccc([N+](=O)[O-])cc2)CC(C)O1 (stereo unspecified)	2	18	8	0	-1
C=CCN(CC=C)C(=O)C(=O)c1ccn(-c2c(C)csc2C(=O)OC)c1	-1	-1	11	-1	7
O=c1[nH]n2c(=O)c3c([nH]c2c1N=Nc1cccc(Cl)c1)CCC3	nt	1	-4	8	4
COc1ccc(C2/C(=C(/O)c3ccc(F)cc3)C(=O)C(=O)N2CCCN2CCOCC2)cc1OC (stereo unspecified)	6	-11	-4	2	3
Cc1ccnc(NS(=O)(=O)c2ccc(NC(=O)c3cc(-c4ccc(Br)cc4)nc4ccccc34)cc2)n1	1	19	32*	-19	-17	EBNA-1 inh conf=0;ZTA counter trip=-6
CCc1cccc(CC)c1NC(=O)COC(=O)/C(C#N)=C/c1ccc(OC)cc1	-5	20	46*	-4	3	EBNA-1 inh conf=15;ZTA counter trip=7
COC(=O)c1cn(NC(=O)Cc2ccc(Cl)c(Cl)c2)c(=O)c2ccccc12	5	-4	44*	-1	-4	EBNA-1 inh conf=25;ZTA counter trip=-8
CC(C)(C)c1nc(SCC(=O)Nc2ccc3c(c2)OCCO3)c2ccccc2n1	4	-3	46*	-3	-8	EBNA-1 inh conf=16;ZTA counter trip=3
Cc1ccc(SCc2cc(=O)[nH]c(N3CCOCC3)n2)cc1	17*	-3	2	7	2
O=C(NCCS(=O)(=O)NCc1ccc2c(c1)OCO2)c1ccccc1	1	2	-1	-1	-1
COc1ccc(S(=O)(=O)N2CCC(C(=O)NC3CCCC3)CC2)cc1C	-1	1	9	-2	8
Cc1ccc(Nc2nc(NCC3CCCO3)nc(N)c2[N+](=O)[O-])cc1C (stereo unspecified)	3	8	122*	-2	-3	EBNA-1 inh conf=110*;ZTA counter trip=16
CC(C)N1CCc2c(sc(NC(=O)c3ccc4ccccc4c3)c2C(N)=O)C1	-12	6	2	-2	-3
COc1ccccc1N1CCN(C2CCCN(C(=O)c3cc(C4CC4)on3)C2)CC1 (stereo unspecified)	3	13	8	2	1
O=C(c1ccccc1Br)N(Cc1ccccc1)c1ccccc1	1	7	13	-6	-11
CCc1ccc(Nc2c([N+](=O)[O-])c(=O)oc3ccccc23)cc1	2	2	-1	-2	-3
CC1CC(NC(=O)c2c(O)nc3sccn3c2=O)CC(C)(C)C1 (stereo unspecified)	nt	9	3	-3	-9
CCCCC(=O)NCCc1ccc(OC)cc1	0	-3	3	-3	-5
O=C(NCc1ccc2c(c1)OCO2)C1CCC(CNS(=O)(=O)c2ccc(Cl)cc2)CC1 (stereo unspecified)	-1	-2	30*	-4	13	EBNA-1 inh conf=63*;ZTA counter trip=8
CCOC(=O)c1c(NC(=O)COC(=O)c2ccccn2)sc(C)c1C	-3	-3	nt	-3	-1
Fc1ccccc1CN1CCCCCCC1	-4	-1	-15	1	-8
O=C(c1cc(C2CC2)on1)N1CCCC(N2CCN(c3ccc(F)cc3)CC2)C1 (stereo unspecified)	13*	-28	-1	1	10
CCC(=O)Nc1ccc(Cl)c(NC(=S)NC(=O)COc2ccc(Cl)cc2)c1	3	1	58*	-8	-5	EBNA-1 inh conf=8;ZTA counter trip=17
O=C(Nc1cccc(-c2nnc(-c3ccccc3)o2)c1)C1CCCCC1	-4	11	75*	2	0	EBNA-1 inh conf=107*;ZTA counter trip=-5
SMILES	LANA-H2B inh	ZTA DNA inh	EBNA-1 inhibitor	LYPLA1 inh	LYPLA2 counter	others
CCCCNC(=O)NS(=O)(=O)c1ccc(NC(=O)CCC(=O)c2cccs2)cc1	6	4	-4	0	-5
Cc1cc(N2CCOCC2)ccc1/C=C1\NC(=O)N(CC(=O)Nc2ccccc2C)C1=O	-3	12	42*	1	-5	EBNA-1 inh conf=6;ZTA counter trip=-5
O=C(/C=C/Nc1ccccc1)c1ccccc1	-1	9	-8	5	1
CCCCCCN1C=CC=C/C1=C\C=C(C#N)C#N	1	10	-2	4	1
CCC(C)NC(=O)C1CCN(S(=O)(=O)c2ccc3[nH]c(=O)ccc3c2)CC1 (stereo unspecified)	-4	-6	-12	2	-3
COC(=O)C1CSC(C(=O)OC)N1C(=O)Nc1ccccc1 (stereo unspecified)	4	8	55*	1	7	EBNA-1 inh conf=-10;ZTA counter trip=-3
Cc1ccc(-n2cccc2/C=C2/NC(=O)N(CC(=O)Nc3cccc(C)c3)C2=O)cc1	0	2	3	-5	-5
Cc1ccc(S(=O)(=O)NCC(=O)OCc2nnc(-c3ccccc3)o2)cc1	-3	-3	2	-3	-1
O=C1CCCc2cc3c(cc21)CC1(C3)Cc2cc3c(cc2C1)C(=O)CCC3	2	15	10	3	2
C=CC[C@@H](CC(=O)NCCO)C(=O)N[C@@H](COC(=O)[C@@H](CC=C)Cc1ccc(F)cc1)Cc1c[nH]c2ccccc12	0	nt	nt	nt	nt
O=C(CSc1nc2ccccc2s1)Nc1nccs1	-1	1	65*	-4	-5	EBNA-1 inh conf=11;ZTA counter trip=-1
COc1ccc(C(=O)N(C)CC2CCN(CCc3cccc(C(F)(F)F)c3)CC2)cc1C	-4	0	2	-2	0
Cc1c(NC(=O)C(C)OC(=O)/C=C/c2ccccc2)c(=O)n(-c2ccccc2)n1C (stereo unspecified)	4	9	13	3	0
CCOC(=O)C1(CCOC)CCN(C(=O)c2ccc(CSC)o2)CC1	12	3	-2	-4	2
CCN(CC)c1ccc(NC(=O)c2ccc(S(=O)(=O)N3CCOCC3)cc2)cc1	3	nt	nt	nt	nt
COC(=O)c1sc(NC(=O)COc2ccc(OC)cc2)nc1C	5	13	30*	-2	-4	EBNA-1 inh conf=10;ZTA counter trip=9
Cc1c(C#N)c(N)nc2c3c(sc12)NC(=O)CC3c1ccccc1 (stereo unspecified)	-3	-23	63*	-1	-3	EBNA-1 inh conf=25;ZTA counter trip=-2
Cc1cc(C(=O)OCC(=O)c2c(N)n(C)c(=O)n(C)c2=O)c(C)n1-c1ccccc1	0	-3	41*	1	2	EBNA-1 inh conf=82*;ZTA counter trip=8
COc1n[nH]c(C(=O)NCc2ccccc2)c1[N+](=O)[O-]	-2	1	7	2	6
COc1ccc(/C=C2\SC(=S)N(C(C)C(=O)NC3C=CS(=O)(=O)C3)C2=O)cc1 (stereo unspecified)	-3	6	-1	-1	-4
CSc1ccccc1NC(=O)Cn1nnc(-c2ccc(S(C)(=O)=O)cc2)n1	-1	-1	41*	-2	0	EBNA-1 inh conf=53*;ZTA counter trip=2
COc1ccccc1NS(=O)(=O)c1cc(NC(=O)c2ccc3ccccc3n2)ccc1Cl	-1	-14	52*	-10	-6	EBNA-1 inh conf=3;ZTA counter trip=5
COc1ccc2nc(NC(=O)CSc3nnc(C)s3)sc2c1	-3	-8	29*	-1	1	EBNA-1 inh conf=7;ZTA counter trip=-1
Cc1cnc(C(=O)Nc2ccc(S(=O)(=O)N(C(C)C)C(C)C)cc2)cn1	-4	0	28*	-2	-2	EBNA-1 inh conf=-1;ZTA counter trip=0
